Shown are actives, neighbours in structure and some others; about 0.99% of the full set was active somewhere.
AmpC inh no detg: qHTS Inhibitors of AmpC Beta-Lactamase (assay without detergent). P00811. AmpC nitrocefin hydrolysis, absorbance 480 nm, 0.0001% Triton. Potency, µM (top dose mostly 57.1 µM), most hits filed as inhibitors. hit rate 0.52% among 330,000. AID 485341, 2010; also: nearly all actives have a fitted effect of over 20% in size
Target sequence (P00811 whole entry, looked up): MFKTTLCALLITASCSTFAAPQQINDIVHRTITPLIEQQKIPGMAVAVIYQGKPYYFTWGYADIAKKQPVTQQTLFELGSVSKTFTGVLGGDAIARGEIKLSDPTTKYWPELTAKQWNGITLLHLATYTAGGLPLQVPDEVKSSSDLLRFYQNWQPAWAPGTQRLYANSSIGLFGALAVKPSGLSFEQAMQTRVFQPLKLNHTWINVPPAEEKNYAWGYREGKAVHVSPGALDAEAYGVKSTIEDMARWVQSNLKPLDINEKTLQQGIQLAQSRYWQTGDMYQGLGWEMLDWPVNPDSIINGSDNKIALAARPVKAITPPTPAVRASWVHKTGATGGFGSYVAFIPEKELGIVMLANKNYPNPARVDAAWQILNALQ
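AmpC (5.3 nM in the dispensed reagent) in 20 mM phosphate pH 7.0 with 0.01% (detergent screen) or 0.0001% Triton X-100 was preincubated with compounds for 15 min at room temperature. Nitrocefin was then added from an 800 uM solution, and hydrolysis was followed at 480 nm.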
SARS PLP yeast: qHTS of Yeast-based Assay for SARS-CoV PLP; S. cerevisiae expressing SARS-CoV PLpro, growth rescue; hit rate 0.19% among 330,000; Potency, µM (top dose mostly 32.9 µM), hits mostly activators; calls by dose curve; also: nearly all actives have a fitted effect of over 55% in size
AmpC inh detg: qHTS Inhibitors of AmpC Beta-Lactamase (assay with detergent); hit rate 0.041% among 370,000; AmpC hydrolysis of nitrocefin, absorbance 480 nm, 0.01% Triton; P00811; Potency, µM (doses to about 114 µM), usual class: inhibitors; also: nearly all actives have a fitted effect of over 25% in size
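AmpC (5.3 nM in the dispensed reagent) in 20 mM phosphate pH 7.0 with 0.01% (detergent screen) or 0.0001% Triton X-100 was preincubated with compounds for 15 min at room temperature. Nitrocefin was then added from an 800 uM solution, and hydrolysis was followed at 480 nm.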
NS1 inh: qHTS Assay for Inhibitors of Influenza NS1 Protein Function | hit rate 0.4% among 270,000 | Potency, µM (series often up to 46.1 µM) | AID 2326, 2010; calls by dose curve; also: actives are rising curves; nearly all actives have a fitted effect of over 50% in size
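Growth recovery, yeast-based: influenza A NS1 expressed in S. cerevisiae causes slow growth, and suppressors are detected by OD600. The parent strain without NS1 is used as positive control.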
AMA1-RON2 inh: qHTS for Inhibitors of AMA1-RON; Towards Development of Antimalarial Drug Lead: Primary Screen; Potency, µM (titrated, usually from 58.2 µM), usual class: inhibitors; AID 720542, 2013; AlphaScreen AMA1-biotinylated RON2 peptide binding; Plasmodium falciparum AMA1 (3D7) - RON2 peptide interaction; hit rate 0.2% among 360,000; also: nearly all actives have a fitted effect of over 45% in size
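AMA1 (3D7) with his tag at 25 nM final met compounds first, then biotinylated RON2 peptide at 25 nM; detection used donor plus acceptor beads, 10 µg/mL apiece, read by AlphaScreen after 30 min at room temperature.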
Hits are given with their value; - = inactive; ? = inconclusive; . = not tested or not shown; [ ] = another dose, or the depositor's remark. Unless noted, calls follow the shape of the dose curve; as a rule, active = well fitted curve in the direction sought with a large enough effect; inconclusive = small, poorly fitted or top-dose-only effect, or another doubt; inactive = no such curve, though single readings can be large; an effect the other way counts as inactive or inconclusive.

SMILES	AmpC inh no detg	SARS PLP yeast	AmpC inh detg	NS1 inh	AMA1-RON2 inh
Cc1c(C(=O)NC(=S)Nc2ccc(NC(=O)c3cccs3)cc2)oc2ccccc12	18µM	-	?	-	-
COc1cccc(CCNC(=O)c2ccc(Cn3c(SCc4ccccc4)nc4cccnc43)cc2)c1	.	.	-	.	.
O=S(=O)(c1ccc2c(c1)OCCCO2)N1CCNCC1	-	-	?	-	-
Oc1ccc(C=NNc2ccccn2)c(O)c1	.	.	.	.	-
COc1ccc(-c2csc(Nc3ccc(S(N)(=O)=O)cc3)n2)cc1OC	16µM	-	-	.	-
Clc1ccc(C2CC(c3ccccc3)Nc3ncnn32)cc1 (stereo not given)	1.3µM	-	?	-	-
COc1ccc(CN2c3c(Br)cccc3C(=O)CS2(=O)=O)cc1	13µM	-	.	.	-
NC(=O)c1ccsc1NC(=O)c1ccc2c(c1)CCCC2	-	-	-	-	-
O=C(NNS(=O)(=O)c1ccc(Cl)cc1)c1cc(-c2ccccc2)nc2ccccc12	28µM	-	-	-	-
Cc1cccc(NC(=O)CCCN2C(=O)c3ccccc3C2=O)n1	-	-	-	-	-
O=C(Nc1ccc2c(c1)OCO2)[C@@H]1[C@@H]2C(=O)N(C3CCCCC3)C(=O)[C@@H]2C2c3ccccc3C=CN21 (stereo not given in full)	?	-	-	-	.
Fc1ccc(-c2noc3ncnc(NCC4CCN(Cc5ccc(Cl)cc5)CC4)c23)cc1	.	.	-	.	.
O=C1C(NS(=O)(=O)c2ccc(Br)cc2)=C(N2CCCCC2)C(=O)c2ccccc21	-	-	-	-	16µM
COc1cccc(C2C(C(=O)c3cc4cccc(OC)c4o3)=C(O)C(=O)N2c2cc(C)on2)c1OC (stereo not given)	20µM	-	?	-	-
CNC(=O)COC(=O)c1ccc(NC(=O)CC#N)cc1	-	-	-	-	-
Cn1ncc2c(NNC(=O)c3ccc(Cl)c(Cl)c3)ncnc21	-	-	-	-	-
COc1ccc(N(CC(=O)NCc2ccc(F)cc2)C(=O)c2snc(C(N)=O)c2N)cc1	-	16µM	-	-	-
Cc1ccc(CSc2sc(C(=O)c3ccccc3)c(N)c2C#N)cc1	10µM	-	-	-	-
N#C/C(=C\c1ccc(-c2ccc(Br)cc2)o1)C(=O)NCCc1c[nH]c2ccccc12	8.9µM	-	-	-	-
CCOC(=O)c1cccc(NC(=O)Cn2c(=O)nc(-c3ccccc3F)c3cc(Cl)ccc32)c1	.	.	-	.	.
CN(C)c1ccc(N=Nc2cccc(F)c2)cc1	-	-	-	-	8.9µM
CN(C)CCCNc1c2c(nc3ccc(Cl)cc13)CCCC2	.	.	.	-	.
Cn1nnnc1SCCNCc1ccc(OCc2ccc(Cl)cc2)cc1	.	.	-	.	.
COC(=O)c1ccccc1NC(=O)c1cc(-c2ccc(Cl)cc2)on1	.	.	-	.	.
COc1ccc(-c2cc(C(=O)Nc3cccc(S(=O)(=O)NCc4ccco4)c3)c3ccccc3n2)cc1OC	2µM	-	-	-	-
SMILES	AmpC inh no detg	SARS PLP yeast	AmpC inh detg	NS1 inh	AMA1-RON2 inh
O=C(NCCc1nc2ccccc2[nH]1)/C(=C/c1ccc2c(c1)OCO2)NC(=O)c1ccccc1	10µM	-	-	-	-
CC1=CCC2C(=O)N(c3ccc4ccccc4n3)C(=O)C2C1 (stereo not given)	0.141µM	-	-	-	-
COc1ccc(NC(=O)c2cc(S(=O)(=O)Nc3ccc(OC)cc3)cs2)cc1	11µM	-	-	-	-
O=C(O)CNC(=O)CC1S/C(=N/N=C2\CSC(=O)N2)NC1=O (stereo not given)	-	-	-	-	40µM
Cc1ccc(-c2nc(CS(=O)(=O)CC(=O)N3CCc4ccccc4C3)c(C)o2)cc1	40µM	-	?	-	-
COC(=O)C1=C(C)NC(C)=C(C(=O)OC)C1c1ccccc1[N+](=O)[O-]	-	2µM	?	-	-
CCOc1ccc(-n2nc(CO)c(C(=O)NCCCc3ccccc3)n2)cc1	.	.	-	.	.
NS(=O)(=O)c1cccc(NC(=O)CSc2nc3nc(-c4cccs4)cc(C(F)(F)F)c3c(=O)[nH]2)c1	16µM	-	-	-	-
Nc1ccc(O)cc1C(=O)OCC(=O)C12CC3CC(CC(C3)C1)C2	13µM	-	-	-	-
Cc1cccc(NC(=O)c2oc3ccc(S(=O)(=O)N4CCCCC4)cc3c2C)c1C	.	.	-	.	.
O=C(Cn1c2ncccc2c(=O)n1-c1ccccc1)Nc1ccc(F)c(F)c1	.	.	-	.	.
O=C(Nc1ccccc1)c1nnsc1S(=O)c1ccc(Cl)cc1 (stereo not given)	14µM	-	?	-	-
CCC(Sc1nc(=O)cc(N)n1CCc1ccccc1)C(=O)Nc1cc(C)on1 (stereo not given)	2.82µM	-	?	?	-
O=[N+]([O-])c1cc(C=NN2CCCCCC2)ccc1Cl	.	.	.	.	14µM
N#Cc1c(SCC(=O)Nc2cccc(C(F)(F)F)c2)sc2c(O)cc(=O)[nH]c12	22µM	-	?	-	-
C=CCOc1ccccc1/C=N/NC(=O)c1ccc(Cl)cc1Cl	25µM	-	-	-	-
CC(=O)c1ccc(OCCCC(=O)Nc2ccc(S(=O)(=O)N3CCOCC3)cc2)cc1	-	11µM	-	.	-
NC(=O)c1ccsc1NC(=O)c1ccc(N2CCCC2=O)cc1	7.9µM	-	-	-	-
COc1ccc(C(=O)CC(=O)C(=O)Nc2cc(C)ccc2C)cc1	-	-	-	-	-
O=C(c1nnsc1S(=O)c1ccc(Cl)cc1)N1CCOCC1 (stereo not given)	-	-	?	.	-
CC(=O)c1ccc(NC(=O)CSc2ccsc2[N+](=O)[O-])cc1	4.5µM	-	-	.	-
Cn1c2ccccc2c2cc(/C=N/NC(=O)c3cc(O)cc(O)c3)ccc21	16µM	?	-	-	-
Cc1ccc(S(=O)(=O)N2CCC(C(=O)N[C@@H](C)C(=O)Nc3ccc(F)cc3)CC2)cc1	-	-	-	-	-
COc1ccc(Cl)cc1NC(=O)COc1ccc(S(=O)(=O)N2CCOCC2)cc1C	-	-	28.2µM	-	-
O=C1C(Nc2ccccc2)=C(N2CCCCC2)C(=O)c2ccccc21	-	-	-	-	-
SMILES	AmpC inh no detg	SARS PLP yeast	AmpC inh detg	NS1 inh	AMA1-RON2 inh
CCOC(=O)/C=c1/s/c(=C/c2ccc3cc(OC)ccc3c2)c(=O)n1CC(=O)NCc1ccc2c(c1)OCO2	.	.	.	.	-
COc1ccc(NS(=O)(=O)c2cc(Br)cc3c2N(C(=O)C2CC2)CC3)cc1OC	.	.	-	.	.
Cc1cc(C)c(Cn2c3ccccc3c3cnn(CC(=O)NC4CCC(C)CC4)c(=O)c32)c(C)c1 (stereo not given)	.	.	-	.	.
COc1ccc2c(c1O)-c1cccc3c1C(C2)N(C)CC3 (stereo not given)	.	.	.	-	.
CN(C)S(=O)(=O)c1ccc2c(c1)N(CC(=O)N1CCN(c3ccc(F)cc3)CC1)CCS2	.	.	-	.	.
CCN(CC)c1ccc(N=Nc2nn(C)c(C)c2[N+](=O)[O-])cc1	-	-	?	-	-[11.6 µM]
